12-LOX inh = ALOX12 (human) lipoxygenase inhibition; P18054; purified 12hLO, xylenol orange hydroperoxide absorbance; Potency, µM (doses to about 108 µM), for inactives: top-dose activity change, negative = inhibition, actives largely listed as inhibitors; 580,000 compounds, 1.1% hits
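Purified human 12hLO at 150 nM in 25 mM Hepes, 0.01% Triton X-100, pH 7.0, preincubated 15 min at room temperature with compound. Reaction started with 40 uM arachidonic acid, 30 min at room temperature. Hydroperoxide measured by Fe-xylenol orange, 573/405 nm absorbance ratio.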
RORgamma inh = blocks mouse ROR gamma transcriptional activity | 310,000 compounds, 5.4% hits | Drosophila S2 Gal4-RORgamma UAS-luciferase reporter, 20 h | Potency, µM (titrated, usually from 53.6 µM), without a hit: at the top dose activity change, negative = inhibition, hits mostly inhibitors | P51450; further: nearly all actives have a fitted effect of over 60% in size
Target sequence (P51450 whole entry, looked up, the tested form may be a part): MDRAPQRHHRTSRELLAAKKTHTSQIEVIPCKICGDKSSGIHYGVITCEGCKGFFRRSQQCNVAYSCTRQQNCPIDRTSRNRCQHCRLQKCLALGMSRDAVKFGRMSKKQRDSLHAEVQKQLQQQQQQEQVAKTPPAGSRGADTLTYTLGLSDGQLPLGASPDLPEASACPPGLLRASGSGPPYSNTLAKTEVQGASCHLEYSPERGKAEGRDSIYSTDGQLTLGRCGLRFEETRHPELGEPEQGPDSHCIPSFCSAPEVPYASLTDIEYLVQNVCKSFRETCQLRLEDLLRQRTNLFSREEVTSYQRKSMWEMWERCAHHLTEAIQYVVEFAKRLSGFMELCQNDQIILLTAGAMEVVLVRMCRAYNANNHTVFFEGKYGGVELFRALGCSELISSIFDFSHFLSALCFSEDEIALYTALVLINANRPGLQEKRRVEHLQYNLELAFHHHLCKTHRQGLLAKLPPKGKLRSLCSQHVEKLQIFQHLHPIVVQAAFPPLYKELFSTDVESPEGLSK
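ROR gamma transcriptional activity was tracked as Gal4-UAS luciferase output in stably transfected Drosophila Schneider cells, with compound added 1 hr before 700 uM copper sulfate induction and a 20 hr ambient-temperature incubation.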
VP16 counter = Gal4-VP16 reporter inhibition counter-screen; 310,000 compounds, 3.5% hits; AID 2546; Drosophila S2 Gal4-VP16 UAS-luciferase, luminescence, 20 h; Potency, µM (top dose mostly 53.6 µM), without a hit: top-dose activity, negative = inhibition, actives largely listed as inhibitors;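 further: Gal4-VP16 expression switched on by copper sulfate through the metallothionein promoter; nearly all actives have a fitted effect of over 50% in size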
TDP1 cell noCPT = qHTS for Inhibitors of human tyrosyl-DNA phosphodiesterase 1 (TDP1): qHTS in cells in absence of CPT. 420,000 compounds, 15% hits. Potency, µM (highest dose often 46.2 µM), for the others: top-dose activity change, negative = growth inhibition, usual class: inhibitors. DT40 Tdp1-/- hTDP1 cells, no CPT, ATP luminescence, 48 h. AID 686978, 2013; further: nearly all actives have a fitted effect of over 55% in size
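Luminescent ATP content (CellTiter-Glo) served as the growth readout. Knockout chicken DT40 cells expressing human TDP1 were exposed to compounds without camptothecin for a minimum 48 hr at 37 °C.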
DT40 TDP1 CPT = DT40-hTDP1 cell growth loss with CPT | chicken DT40 Tdp1-/-;hTDP1 cells + 20 nM CPT, ATP luminescence, 48 h | Potency, µM (top dose mostly 46.2 µM), for the others: at the highest dose activity change, negative = growth inhibition, most hits filed as inhibitors | 420,000 compounds, 12% hits | AID 686979; further: nearly all actives have a fitted effect of over 55% in size
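Cell growth measured by CellTiter-Glo luminescence after a minimum 48 h, 37 C compound exposure with 20 nM CPT in Tdp1-knockout DT40 cells stably expressing hTDP1, seeded 400/well; qHTS titration format.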
ELG1 repair inh = blocks ELG1-dependent DNA repair in HEK293T cells. HEK293T ELG1-luciferase reporter, luminescence, 16 h; DNA damage induced by 5-fluorouridine. Potency, µM (highest dose often 46.1 µM), inactives show top-dose activity change, negative = inhibition, hits mostly inhibitors. 330,000 compounds, 2.3% hits. AID 504467; further: nearly all actives have a fitted effect of over 55% in size
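Luminescence from the luciferase reporter, measured 30 min after ONE-Glo reagent at room temperature, was the read-out. Beforehand, 2,000 cells per well were exposed for 16 hr at 37 °C to 5-fluorouridine together with compound or vehicle.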
Numbers without * were called inactive; ? = inconclusive; . = not tested or not shown; [ ] = dose if it differs, or a comment. In the library only some 15% were active in any assay of this set; here they are far more common. The call rests on the fitted dose curve; in most records, active means well fitted curve in the direction sought with a large enough effect; inconclusive means small, poorly fitted or top-dose-only effect, or another doubt; inactive means no such curve, though single readings can be large; an effect the other way counts as inactive or inconclusive. On the % scale 0 is the no-effect control and ±100 the full control effect; potency means the concentration at half of the fitted maximal effect.

SMILES	12-LOX inh	RORgamma inh	VP16 counter	TDP1 cell noCPT	DT40 TDP1 CPT	ELG1 repair inh
CN1CCc2c(OCC(=O)NC3CCCCC3)cccc2C1=O	0.0%	3.0%	-18.0%	-3.9%	-0.6%	-5.4%
O=C(C1CN(C(=O)c2nn(-c3ccccc3)c(=O)c3ccccc23)c2ccccc2O1)N1CCOCC1 (stereo not drawn)	-9.6%	.	.	.	.	.
COc1ccc(S(=O)(=O)Nc2nc3ccccc3nc2NCc2ccccc2Cl)cc1	0.1%	.	.	.	.	.
CN(CC(=O)Nc1ccc(OC(F)(F)F)cc1)S(=O)(=O)c1cnc[nH]1	5.5%	12.3%	-5.2%	-15.0%	-8.8%	?
CN1CCN(c2ncnc3ccc(-c4cccc(NS(C)(=O)=O)c4)cc23)CC1	?	-15.5%	-21.4%	6.51µM*	3.66µM*	.
O=C(CNC1=NCCC1)c1ccc(Cl)cc1	-5.2%	-40.8%	-20.3%	7.5%	5.9%	13.9%
CCOC(=O)C1=CCN(S(=O)(=O)c2ccccc2F)C1c1cccc(Br)c1 (stereo not drawn)	191.9%	.	.	?	?	.
O=C(/C=C/c1ccco1)OCc1nnc(-c2ccccc2)o1	-28.8%	24.2%	1.0%	-21.9%	-10.5%	14.7%
COc1ccccc1NC(=O)CCCOc1cc(=O)n(C)c2ccccc12	-9.9%	.	.	20.6µM*	?	.
CCc1nc2c(OCc3cccc(Cl)c3)cccn2c1N(C)C(=O)CC(C)C	-6.0%	.	.	20.6µM*	?	.
Cc1ccc(C(=O)Nc2nc(C(N)Cc3ccc(C(F)(F)F)cc3)cs2)cc1 (stereo not drawn)	9.6%	.	.	?	?	.
COCCCNCc1ccccc1C	7.6%	.	.	.	.	.
CC(C)c1ccccc1NS(=O)(=O)c1ccc(CCC(=O)O)cc1	2.8%	.	.	.	.	.
O=C(CSc1nc2ncc(Cl)cc2[nH]1)Nc1ccccc1-c1ccccc1	15.4%	-29.3%	-8.2%	?	?	?
CCc1cccc(NC(=O)CN(C)S(=O)(=O)c2cccc3cccnc23)c1	-7.6%	-0.3%	5.3%	16.4µM*	16.4µM*	?
O=c1c2c(CO)c(-c3ccccc3)nn2ccn1Cc1ccccc1F	3.4%	.	.	.	.	.
CCOC(=O)c1c(NC(=O)OC)sc(C(=O)N(C)C)c1C	-2.5%	-14.4%	-2.7%	-19.6%	-13.2%	-4.2%
N#Cc1ccc(/C=N/Nc2ccccc2Cl)cc1	10µM*	.	.	.	.	.
Cc1nnc(SCC(=O)Nc2nc3c(s2)CC(C)CC3)s1 (stereo not drawn)	12.8%	-1.9%	11.5%	10.3µM*	?	11.8%
CN1C(=O)C(O)(C2COC(C)(C)CC2=O)c2ccccc21 (stereo not drawn)	154.7%	-23.9%	-10.5%	9.2µM*	14.6µM*	1.4%
CCOc1ccccc1NC(=O)/C(C#N)=C/c1c(C)nn(-c2ccc(F)cc2)c1Cl	-5.6%	0.1%	-10.3%	-19.5%	13µM*	4.8%
CCCCc1c(-c2ccccc2OC)ncn1CCc1cccc(F)c1	-31.4%	.	.	20.6µM*	16.4µM*	.
c1ccc2ncc(CNC[C@H]3COCc4nc5ccccc5n43)cc2c1	56.7%[176 µM]	.	.	.	.	.
CCC(=O)N1CCC2(CC1)CC(C(=O)N1CCOCC1)N(C)C2 (stereo not drawn)	44.8%	.	.	.	.	.
O=C1N[C@H](CCC(=O)N2CCC(c3nc4ccccc4[nH]3)CC2)C(=O)Nc2ccccc21	44.4%	.	.	.	.	.
SMILES	12-LOX inh	RORgamma inh	VP16 counter	TDP1 cell noCPT	DT40 TDP1 CPT	ELG1 repair inh
CC1CCCN(Cc2cn3c(-c4cccc(Br)c4)nnc3s2)C1 (stereo not drawn)	0.2%	.	.	?	23.1µM*	.
O=C1CN(C(=O)c2cccc(Br)c2)c2ccccc2N1	-10.9%	-2.8%	-7.2%	11.6µM*	14.6µM*	-12.8%
COCC1CN(C2CCC2)CC12CCN(C(=O)Cn1cccn1)CC2 (stereo not drawn)	86.4%	.	.	.	.	.
CN1C(=O)c2cccn2CC1CNC(=O)CCc1c[nH]c2ccccc12 (stereo not drawn)	45.2%	.	.	.	.	.
CCc1ccc(NC(=O)c2ccc(CN3CC(=O)N4CCCCC4C3=O)cc2)cc1 (stereo not drawn)	?	.	.	20.6µM*	?	.
O=C(COc1ccccc1Cl)Nc1ccc(N2CCN(C(=O)c3ccccc3)CC2)cc1	2.1%	?	-28.5%	14.6µM*	18.4µM*	13µM*
CCNC(=S)NNC(=O)c1cc(C2CC2)nc2ccccc12	7.2%	0.708µM*	?	-15.8%	?	5.2%
COC(=O)c1ccc2c(=O)[nH]c(COC(=O)c3[nH]c(C)c(C(C)=O)c3C)nc2c1	-15.5%	.	.	16.4µM*	?	5.8µM*
Cc1ccc2cccc(NC(=O)C(C)(C)Oc3ccc(Cl)cc3)c2n1	6.5%	.	.	.	.	.
CC(C)(C)[C@H]1COC(=O)[C@H](NC(=O)OCC2c3ccccc3-c3ccccc32)C/C=C\C[C@@H](CC(=O)N[C@H](CO)Cc2ccccc2)C(=O)N1	-13.0%	.	.	8.2µM*	7.31µM*	12.1%
NS(=O)(=O)c1ccc(N/N=C/c2ccc(F)cc2)c([N+](=O)[O-])c1	-6.3%	.	.	.	.	.
COc1ccc(-c2cnnc(N/N=C/c3ccc(O)c(O)c3)n2)cc1	?	?	8.91µM*	9.2µM*	7.31µM*	-24.3%
COc1ccc(Cn2c(SCc3cc(C)ccc3C)nc3cc(OC)c(OC)cc3c2=N)cc1	?	34.2%	-6.2%	7.31µM*	8.2µM*	?
O=C(c1cn(-c2ccccc2)nc1-c1cccnc1)N1CCN(c2ccccc2O)CC1	-22.4%	.	.	.	.	.
N#C/C(=C/c1cccc(C#N)c1)c1nc2ccccc2[nH]1	32.1%	.	.	.	.	.
CCOC(=O)c1c(C)sc2c1N(C(C)=O)c1cc(Cl)ccc1S2	-18.0%	-5.7%	-2.9%	16.4µM*	?	-16.4%
O=C(C[C@@H]1C/C=C/CC[C@H](Cc2ccc(F)cc2)C(=O)O[C@H](c2ccccc2)CNC1=O)NCCO	35.6%	.	.	-10.1%	-0.6%	-0.5%
CCC[C@H]1CN(C(=O)c2cccc(N3CCOCC3)c2)C[C@@H]1N	-18.8%	.	.	.	.	.
Nc1c(C(=O)NC2CCCCC2)c2nc3ccccc3nc2n1/N=C/c1ccco1	.	12.6µM*	?	.	.	0.0%
CS(=O)(=O)Nc1cccc(-c2ccc3ncnc(NC4CC4)c3c2)c1	?	?	-27.5%	6.51µM*	8.2µM*	.
CCN(CC)CCCNC(=O)c1[nH]c2ccccc2c1Sc1ccc(Cl)cc1	17.2%	-44.4%	-9.6%	14.6µM*	?	-15.7%

Screening data as filed in PubChem.
